activity, negative = inhibition and Potency data for four compounds are collected here from PubChem BioAssay (NCATS).

Records with an inconclusive call do not appear. A number with no mark means an inactive call. Activity calls are given as the source filed them. Calls follow the shape of the dose curve; as a rule, active = well fitted inhibition curve with a large enough effect; inconclusive = small, poorly fitted or top-dose-only effect; inactive = flat fitted curve, though single readings scatter.

Assay [1] can be described thus: qHTS profiling for inhibitors of Plasmodium falciparum proliferation (AID 504749). Also: nearly all actives have a fitted effect of over 60% in size.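 As to activity, negative = inhibition: 0% = DMSO vehicle and full inhibition = artemisinin control.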 The settings on record: P. falciparum in erythrocytes, SYBR Green DNA, 72 h, parasite line A. The procedure, abridged:
(§1)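 P. falciparum-infected erythrocytes (0.3% parasitemia, 2.5% hematocrit final) were exposed to compounds for 72 h at 37 C in 5% CO2, then lysed with SYBR Green buffer overnight at room temperature; parasite DNA fluorescence was normalized to artemisinin and DMSO controls.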

For another assay, the system named is 3D7. Described as above. The settings on record: P. falciparum in erythrocytes, SYBR Green DNA, 72 h; series mostly up to 28.7 µM. The procedure, abridged: as §1
The subject of a further assay is 7G8. The description is as above. The note with it: P. falciparum in erythrocytes, SYBR Green DNA, 72 h; series mostly up to 28.7 µM. In outline: as §1
For another assay, the system named is C2A. Described as above. The settings on record: P. falciparum in erythrocytes, SYBR Green DNA, 72 h; series mostly up to 28.7 µM. The procedure, abridged:
as §1

In the next assay the test system is CP185. The description is as above. The settings on record: P. falciparum in erythrocytes, SYBR Green DNA, 72 h; series mostly up to 28.7 µM. In outline: as §1
The next assay relates to CP192. Described as above. The note with it: P. falciparum in erythrocytes, SYBR Green DNA, 72 h; series mostly up to 28.7 µM. The procedure, abridged:
as §1

For another assay, the system named is AA1029. The description is as above. The note with it: P. falciparum in erythrocytes, SYBR Green DNA, 72 h; series mostly up to 28.7 µM. In outline: as §1
The subject of another assay is AS120. The description is as above. The settings on record: P. falciparum in erythrocytes, SYBR Green DNA, 72 h; series mostly up to 28.7 µM. In outline:
as §1

The subject of the next assay is ATS189. Described as above. The note with it: P. falciparum in erythrocytes, SYBR Green DNA, 72 h; series mostly up to 28.7 µM. The procedure, abridged:
as §1

Another assay deals with ATS95. The description is as above. The note with it: P. falciparum in erythrocytes, SYBR Green DNA, 72 h; series mostly up to 28.7 µM. In outline:
as §1
Potency is read from the fitted curve at half-maximal effect.

In the case of `N[C@@H](Cc1cc(I)c(Oc2ccc(O)c(I)c2)c(I)c1)C(=O)O`, the activity, negative = inhibition in assay [1] (at 28.7 µM (top of the series)) was -3.92%. Further, the Potency entry with 3D7, in the assay with C2A, with CP185 and in the assay on CP192 was “inactive” each time. For the same compound, the Potency in the assay on 7G8 was 12.6 µM (active).
Consider `CCCC(CCC)C(=O)OC1C[C@H]2CC[C@@H](C1)[N+]2(C)C` (some centres not stated), for which the Potency was 5.62 µM (active) in assay [1], 11.2 µM (active) in the assay on 7G8 and 11.2 µM (active) with AA1029.
In the case of `Nc1ccc(N=Nc2ccccc2)c(N)n1`, the Potency in assay [1] was 10 µM (active). The Potency entry in the assay with 3D7, in the assay on 7G8, in the assay on AA1029, in the assay on AS120, with ATS189 and in the assay with ATS95 was “inactive” in each case. Besides, the Potency result with CP185 and in the assay with CP192 was “inactive” each time.
As to `CN(C)CCC=C1c2ccccc2C(C)(C)c2ccccc21`, the Potency entry in the assay on 3D7, with ATS189 and in the assay with CP192 was “inactive” each time. Further, the Potency with 7G8 was 7.94 µM (active).
